tested on: Trichuris muris adult worms; experiment: mean motility score (Paragon pixel variance) of adult worms (arbitrary units); higher = more motile worms, i.e. less anthelmintic effect; extreme values may be limits of the assay; conditions: 100 µM; 24 h
Procedure, shortened: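 Each drug was tested with three worms in three wells, run over three separate occasions and vehicle and positive controls included. The worms were single adult Trichuris muris from infected NOD SCID mice, held for 24 h at 37°C and 5% CO2 in 100 μL RPMI-1640 with antibiotics and drug at 100 μM (1% v/v DMSO) in 96-well plates. Motility score was derived by Paragon pixel-variance analysis of films from an automated phenotyping platform and averaged over replicate wells.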

Row | Compound | mean motility score
1 | CC(=O)N1CCN(c2ccc(OC[C@@H]3CO[C@@](Cn4ccnc4)(c4ccc(Cl)cc4Cl)O3)cc2)CC1 [ketoconazole] | 1360
2 | CC(=O)Oc1cccc2c1C(=O)c1c(OC(C)=O)cc(C(=O)O)cc1C2=O [diacerein] | 0
3 | CCN(CC)CCOC(=O)C1(C2CCCCC2)CCCCC1.Cl [dicyclomine hydrochloride] | 4250
4 | N=C(NCCCCCCNC(=N)NC(=N)Nc1ccc(Cl)cc1)NC(=N)Nc1ccc(Cl)cc1 [chlorhexidine] | 320
5 | CCc1cccc2c3c([nH]c12)C(CC)(CC(=O)O)OCC3 (stereo not drawn) [etodolac] | 2190
6 | CCCc1cc(C(N)=S)ccn1 [protionamide] | 2460
7 | COC1=CC(=O)C[C@@H](C)[C@]12Oc1c(Cl)c(OC)cc(OC)c1C2=O [griseofulvin] | 1250
8 | CC(C)NCC(O)c1ccc(NS(C)(=O)=O)cc1.Cl (stereo not drawn) [sotalol hydrochloride] | 2900
9 | CCN1CCN(c2cc(-c3ccc(F)cc3)c3c(n2)CCCCCC3)CC1 [blonanserin] | 3080
10 | CCOC(=O)[C@H](CCc1ccccc1)N[C@@H](C)C(=O)N1CCC[C@H]1C(=O)O [enalapril] | 2120
11 | CCCCc1oc2ccccc2c1C(=O)c1cc(I)c(OCCN(CC)CC)c(I)c1 [amiodarone] | 2080
12 | CCCCC/C=C\C/C=C\C/C=C\CCCCC(=O)O [gamolenic acid] | 2970
13 | OCCO [ethylene glycol] | 3150
14 | CCC[C@H](N[C@@H](C)C(=O)N1[C@H](C(=O)O)C[C@@H]2CCCC[C@@H]21)C(=O)OCC [perindopril] | 3860
15 | N[C@@H](CO)C(=O)O [serine] | 2250
16 | CC(C)c1ccc2oc3nc(N)c(C(=O)O)cc3c(=O)c2c1 [amlexanox] | 1570
17 | CN/C(=C\[N+](=O)[O-])NCCSCc1csc(CN(C)C)n1 [nizatidine] | 3800
18 | O=C(c1ccc(F)cc1)C1CCN(CCn2c(=O)[nH]c3ccccc3c2=O)CC1 [ketanserin] | 3020
19 | C=CC[C@@H]1/C=C(\C)C[C@H](C)C[C@H](OC)[C@H]2O[C@@](O)(C(=O)C(=O)N3CCCC[C@H]3C(=O)O[C@H](/C(C)=C/[C@@H]3CC[C@@H](O)[C@H](OC)C3)[C@H](C)[C@@H](O)CC1=O)[C@H](C)C[C@@H]2OC [tacrolimus] | 0

Row | Compound | mean motility score
20 | COc1cc2c(Nc3ccc(Br)cc3F)ncnc2cc1OCC1CCN(C)CC1 [vandetanib] | 0
21 | CCCc1nc2c(C)cc(-c3nc4ccccc4n3C)cc2n1Cc1ccc(-c2ccccc2C(=O)O)cc1 [telmisartan] | 1900
22 | C[C@H]1O[C@@H](O[C@H]2[C@@H](O)C[C@H](O[C@H]3[C@@H](O)C[C@H](O[C@H]4CC[C@@]5(C)[C@H](CC[C@@H]6[C@@H]5CC[C@]5(C)[C@@H](C7=CC(=O)OC7)CC[C@]65O)C4)O[C@@H]3C)O[C@@H]2C)C[C@H](O)[C@@H]1O [digitoxin] | 3060
23 | O=C(O)c1cc(-c2ccc(F)cc2F)ccc1O [diflunisal] | 1040
24 | CCOC(=O)[C@H](CCc1ccccc1)N[C@@H](C)C(=O)N1Cc2ccccc2C[C@H]1C(=O)O.Cl [quinapril hydrochloride] | 4700
25 | CCCc1cc(O)nc(S)n1 [propylthiouracil] | 3720
26 | Cc1ccc(-c2cc(C(F)(F)F)nn2-c2ccc(S(N)(=O)=O)cc2)cc1 [celecoxib] | 0
27 | CN(C)C(=O)C(CCN1CCC(O)(c2ccc(Cl)cc2)CC1)(c1ccccc1)c1ccccc1 [loperamide] | 0
28 | Cc1c(C)c2c(c(C)c1O)CC[C@@](C)(CCC[C@H](C)CCC[C@H](C)CCCC(C)C)O2 [vitamin E] | 2950
29 | CCOC(=O)Nc1ccc2c(c1)N(C(=O)CCN1CCOCC1)c1ccccc1S2.Cl [moricizine hydrochloride] | 5
30 | Nc1ncn([C@@H]2O[C@H](CO)[C@@H](O)[C@H]2O)c(=O)n1 [azacitidine] | 4300
31 | CCCCCCCCCCCCCCCCOP(=O)([O-])OCC[N+](C)(C)C [miltefosine] | 2810
32 | Nc1ccc(S(=O)(=O)Nc2ncccn2)cc1 [sulfadiazine] | 2030
33 | NS(=O)(=O)c1cc2c(cc1C(F)(F)F)NCNS2(=O)=O [hydroflumethiazide] | 1060
34 | CC(C)(C)NCC(O)c1ccc(O)c(CO)c1.O=S(=O)(O)O (stereo not drawn) [albuterol sulfate] | 1690
35 | O=C(O)COc1ccc(C(=O)c2cccs2)c(Cl)c1Cl [ticrynafen] | 3440
36 | CC[C@H](C)C(=O)O[C@H]1C[C@@H](C)C=C2C=C[C@H](C)[C@H](CC[C@@H]3C[C@@H](O)CC(=O)O3)[C@H]21 [lovastatin] | 96.7
37 | Nc1ccc(C(=O)Oc2ccccc2)c(O)c1 [phenyl aminosalicylate] | 1040
38 | Nc1cc(C(F)(F)F)c(-c2cc(N3CCOCC3)nc(N3CCOCC3)n2)cn1 [buparlisib] | 3960
